Shown is part of a subset that was picked to be rich in hits.
KDM5B inhibitor = Primary screen for KDM5B Histone Demethylases FDH-coupled qHTS | Lysine-specific demethylase 5B (Homo sapiens), Q9UGL1 | KDM5B demethylase, FDH-coupled NADH fluorescence (FDH is formaldehyde dehydrogenase) | Potency, µM (titrated, usually from 57.7 µM), actives largely listed as inhibitors | hit rate 2.6% among 220,000 | AID 1347165, 2019; active means well fitted inhibition curve with a large enough effect; further: 0% is about no effect; nearly all actives have a fitted effect of over 70% in size
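Inhibition is measured as reduced NADH fluorescence generation from FDH coupling to formaldehyde release. Truncated KDM5BΔAP at 200 nM final acts on H3K4me3 peptide (12.5 µM in substrate mix) in pH 7.5 HEPES buffer with Tween-20, 30 min, room temperature.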
The depositor's hits bear a star; ! = not confirmed by another sample. Potency means the concentration at half of the fitted maximal effect.

For N#Cc1ccc2c(C=O)c[nH]c2c1 the results were KDM5B inhibitor inactive.
CN1CCCC1CCNc1nccc(-c2cnn(-c3ccccc3F)c2)n1 (stereo not drawn) was read as KDM5B inhibitor 28µM*.
Screening CC(C)CCNc1nc2c(c(=O)n(C)c(=O)n2C)n1Cc1cccc(Cl)c1 returned KDM5B inhibitor inactive.
`COc1ccc(CCC(=O)N2CCC(c3n[nH]c(=O)n3Cc3ccc(F)cc3)CC2)cc1` gave KDM5B inhibitor inactive.
CCCCc1cc(=O)oc2cc(OCC(=O)NCc3ccncc3)c(Cl)cc12 was read as KDM5B inhibitor inactive.
`CC(NC(=O)c1ccccc1)C1CCCO1` (stereo not drawn) gave KDM5B inhibitor inactive.
Cn1c2ccc(Br)cc2c2nnc(SCn3nnc4ccccc43)nc21 was read as KDM5B inhibitor inactive.
Cn1cc(-c2cn(C)c(=O)n3cc(COc4ccccc4)nc23)cn1 was read as KDM5B inhibitor inactive.
Screening COc1cc(/C=C(/C#N)C(=O)OC(C)C)cc(Cl)c1OC returned KDM5B inhibitor inactive.
`O=[S+]([O-])(c1ccc(Br)cc1)c1nnn2c1nc(NCc1ccncc1)c1ccccc12` gave KDM5B inhibitor inactive.
For C=CCNC(=O)c1ccnc2[nH]ccc12 the results were KDM5B inhibitor 126µM*.
O=C(O)CCC1CCN(c2cc(NC3CC3)ncn2)CC1 was read as KDM5B inhibitor inactive.
Cc1noc(C)c1CC(=O)N1CCCC(c2nn(C)c(=O)n2-c2ccccc2)C1 (stereo not drawn) was read as KDM5B inhibitor inactive.
COc1ccc(CC(=O)N[C@@H]2CN(c3ccncn3)C[C@H]2CN(C)C)cc1OC was read as KDM5B inhibitor inactive.
For Cc1nnc([C@H]2CCN(CCCc3ccccc3)C2)o1 the results were KDM5B inhibitor inactive.
Screening CN(C)CCNc1ccccc1 returned KDM5B inhibitor inactive.
Screening CC1(C)CC(=O)C2=C(C1)N1CCc3cc4c(cc3C1=CC2c1ccc(F)cc1)OCCCO4 (stereo not drawn) returned KDM5B inhibitor inactive.
COCCNC(=O)c1c(-c2ccc(F)cc2)noc1[C@H](C)O was read as KDM5B inhibitor inactive.
For CSc1cccc(NC(=O)c2cc3c(N4CCSCC4)nc(C)cn3n2)c1 the results were KDM5B inhibitor 25µM*.
For Cn1c(=O)c2c(ncn2CC(=O)Nc2ccccc2C(=O)NC2CCCC2)n(C)c1=O the results were KDM5B inhibitor inactive.
`CCn1cnnc1CC1CCN(C(=O)c2ccccc2)CC1` gave KDM5B inhibitor inactive.
Screening CCc1noc(-c2cn(C3CCN(C(=O)COc4ccccc4)CC3)nn2)n1 returned KDM5B inhibitor inactive.
Cc1ccc(NC(=O)O[C@@H]2CO[C@H]3[C@@H]2OC[C@@H]3Nc2nccc(-c3ccccc3)n2)cc1 was read as KDM5B inhibitor 28µM*.
`Cc1ccc(CNC(=O)c2cnc3ccccc3n2)cc1` gave KDM5B inhibitor inactive.
`CCCOc1ccc(C(N)C(=O)OCC)cc1` (stereo not drawn) gave KDM5B inhibitor inactive.
`Cc1ccc(-c2cc(C(=O)NCCCc3[nH]nc(N)c3C#N)c3ccccc3n2)o1` gave KDM5B inhibitor inactive.
CC(C)CC(=O)N1CCC(NC(=O)c2ccc3ccccc3n2)CC1 was read as KDM5B inhibitor inactive.
COc1ccc(Nc2c(-c3cccc(O)c3)nc3cnccn23)cc1 was read as KDM5B inhibitor inactive.
Screening COCCNC(=O)C[C@@H]1C[C@@H](C(C)C)[C@H](CNS(=O)(=O)c2ccccc2)C=C1C returned KDM5B inhibitor inactive.
`COC(=O)c1cccc(S(=O)(=O)Oc2ccc3c(C)cc(=O)oc3c2C(C)=O)c1` gave KDM5B inhibitor inactive.
Screening NCc1ccccc1-c1cc(C(F)(F)F)ccc1Cl returned KDM5B inhibitor inactive.
For COc1ccc(C(=O)N[C@@H]2CCC[C@@H]2C(=O)N2CCN(c3ccc(Cl)cc3)CC2)cc1 the results were KDM5B inhibitor inactive.
Cc1noc2c(-c3cn[nH]c3)cc(-c3ccc(F)cc3)nc12 was read as KDM5B inhibitor inactive.
`O=C(Cc1ccccc1)N1CCCC2(CC(c3ccccn3)=NO2)C1` (stereo not drawn) gave KDM5B inhibitor inactive.
`CC(C)c1ccc(NC(=O)N2CC[C@@H](CC(=O)O)[C@@H](CC3=NCCc4ccccc43)C2)cc1` gave KDM5B inhibitor inactive.
`CC(=O)c1cc2c(cc1NC(=O)Cn1c(Nc3cccc(F)c3)nc(C)cc1=O)OCO2` gave KDM5B inhibitor inactive.
For O=C(c1ccncc1)N1CCCC(n2cc(-c3nc(C4CC4)no3)nn2)C1 (stereo not drawn) the results were KDM5B inhibitor inactive.
For Cc1ccc(C(O)CNC(=O)c2ccc3c(c2)NC(=O)CS3)cc1 (stereo not drawn) the results were KDM5B inhibitor inactive.
`Clc1ccc(-c2noc(-c3ccccc3Br)n2)cc1` gave KDM5B inhibitor inactive.
Screening Cn1cc(-c2cnc(Nc3cccc(C(F)(F)F)c3)c3c2CCO3)cn1 returned KDM5B inhibitor 35µM*.
Screening CN1CCCN(S(=O)(=O)c2cccc(Br)c2)c2ccccc21 returned KDM5B inhibitor 14µM*.
`CCC(C)C(=O)Nc1c(C(=O)OC)n(CC2CCCO2)c2ncc(NC(C)CCO)cc12` (stereo not drawn) gave KDM5B inhibitor 6.3µM*.
Cn1cc(CC(=O)N2CCCc3ncc(C(=O)NCCc4ccccc4)cc32)c2ccccc21 was read as KDM5B inhibitor inactive.
For CC(C)CCNC(=O)C1(CCO)CCN(c2ncccn2)C1 (stereo not drawn) the results were KDM5B inhibitor 25µM*.
Screening CC(C)CCC(=O)N1CCCC(CN2CCN(c3ccccn3)CC2)C1 (stereo not drawn) returned KDM5B inhibitor inactive.
O=C(NC1CC1)c1ccc2cncn2c1 was read as KDM5B inhibitor 32µM*.
O=C(C1CC1)N1CCCC(Cc2noc(-c3ccccn3)n2)C1 (stereo not drawn) was read as KDM5B inhibitor inactive.
Screening O=C(NCc1cccnc1)c1ccc(C2CCCCC2)cc1 returned KDM5B inhibitor inactive.
For Cc1ccc(CSCC(=O)NCc2ccc3c(c2)OCO3)cc1 the results were KDM5B inhibitor inactive.
For Cc1[nH]c2ccccc2c1/C=C(/C#N)C(=O)NCCO the results were KDM5B inhibitor inactive.
For COc1ccc(CCNC(=O)c2c(C)noc2-c2cccs2)cc1OC the results were KDM5B inhibitor inactive.
Screening NC(=O)CCC[C@@H]1[C@H]2CCCN3CCC[C@@H](CN1Cc1ccccc1)[C@@H]23 returned KDM5B inhibitor inactive.
For COc1ccc(OCC(=O)N2CCN(C(=O)c3cccc(OC)c3)CC2)cc1 the results were KDM5B inhibitor inactive.
`O=C(NCc1ccnc2[nH]ccc12)c1ccc(C(F)(F)F)cc1` gave KDM5B inhibitor 35µM*!.
CCOc1cc(/C=N/NC(=O)C(=O)NCC2CCCO2)ccc1OCC(=O)N1CCOCC1 (stereo not drawn) was read as KDM5B inhibitor inactive.
CCC(C)(CNC(=O)c1cc(-c2ccccc2)on1)N1CCOCC1 (stereo not drawn) was read as KDM5B inhibitor inactive.
O=C1NC(=NC2CCCCC2)C2(CCN(Cc3ccc(F)cc3)C2)N1c1cccnc1 (stereo not drawn) was read as KDM5B inhibitor inactive.
`Cc1ccc(-c2cc(N3CCCN(C(=O)c4cccnc4)CC3)n[nH]2)cc1C` gave KDM5B inhibitor inactive.
`CC(=O)NCCNC(=O)[C@@H]1Cc2cn(Cc3c(C)noc3C)c3cccc(c23)[C@H](CC(C)C)N1` gave KDM5B inhibitor inactive.
CCCc1nnc(C[C@@H]2C[C@@H](C(C)C)[C@H](CN3CCN(C(C)=O)CC3)C=C2C)o1 was read as KDM5B inhibitor inactive.
